Several values for one entry are separate records, joined by “and”; a condition that tells them apart may be missing. Equal values may be shown once. More than one record can exist for a structure, and the calls need not agree. Activity calls are given as the source filed them. Cut-off read from the data, not from the text of the source, unless noted: active = inhibition above about 80%; inactive = the rest.
Legend:
[1] = compounds altering viability of human ES cells (AID 493140; call rule not given here;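 note: cells exposed to compounds for four days before counting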); settings: human embryonic stem cell survival screen; stronger effect = higher value
[2] = P. berghei load reduction in hepatocytes – cell-based, HepG2, luciferase luminescence, HepG2 viability, primary screen (AID 624349; in the data active = parasite load remaining mostly below about 12%, no sharp cut-off; inactive = mostly above about 10%;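 note: 100% = mean of DMSO negative control wells on the same plate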); settings: P. berghei liver stage in HepG2, luciferase luminescence, concentration not given here; parasite load remaining: stronger effect = lower value; viability: measured here: HepG2 viability without parasites
[3] = viability loss with induced miR-34 in A549 – imaging, A549 dox-inducible miR-34, nuclei and caspase counts, primary screen (AID 1347080;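 active = compounds whose cell count with miR-34 switched on is under 0.7 times the count with it off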); settings: A549 miR-34 inducible, Hoechst nuclei count, 48 h
[4] = MELAS cybrid and Rieske KO viability enhancers – cell-based, MELAS cybrids, Rieske KO mouse fibroblasts, CellTiter-Glo, primary screen (AID 1508586;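 active = mean z-score across replicates of 1.96 or higher in either the MELAS or the Rieske mutant cell line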;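 note: z relative to plate mean and SD of compound and empty wells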); settings: low glucose
[5] = growth inhibition, single agent or in combination, cell-based, chromothripsis tumors, cisplatin or BGB combos (AID 1671449); settings: LFS_MB_P medulloblastoma cells;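 note: cells exposed for 96 hours; 0% = vehicle DMSO and 100% = killing by high DMSO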
[6] = growth inhibition, single agent and combos, cell-based, chromothripsis tumors, cisplatin or BGB combos (AID 1671450); settings: HDN33 neuroblastoma cells, stronger effect = higher value;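 note: cells exposed to compound for four days; 0% = vehicle DMSO and 100% = cell killing by high DMSO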
[7] = growth inhibition, single agents and combos, ICB984, cell-based, cisplatin or BGB combos, synergistic combos for chromothripsis tumors (AID 1671451; call rule not given here;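 note: cells exposed for 96 hours before readout; 0% = vehicle DMSO and 100% = killing by high DMSO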); settings: ICB984 medulloblastoma cells, drug combinations, stronger effect = higher value
[8] = growth inhibition, single agents and combos, LFS_MB_1R, cell-based, cisplatin or BGB combos, synergistic combos for chromothripsis tumors (AID 1671452); settings: LFS_MB_1R medulloblastoma cells, stronger effect = higher value;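 note: cells exposed for 96 hours before readout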
[9] = growth inhibition, single agents and combos, HTB85, cell-based, BGB or cisplatin IC20 combos, synergistic combos for chromothripsis tumors (AID 1671453); settings: HTB85 osteosarcoma cells, drug combinations, stronger effect = higher value;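 note: cells exposed for 96 hours before readout; 0% = vehicle DMSO and 100% = high DMSO killing control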
[10] = growth inhibition, single agents and combos, CRL2098, cell-based, BGB or cisplatin IC20 combos, synergistic combos for chromothripsis tumors (AID 1671454); settings: CRL2098 osteosarcoma cells, drug combinations, stronger effect = higher value;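 note: cells exposed for 96 h before readout; 0% = vehicle DMSO and 100% = killing by high DMSO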
[11] = growth inhibition, single agents and combos, HD-MB03, cell-based, BGB or cisplatin IC20 combos, synergistic combos for chromothripsis tumors (AID 1671455; in the data active = inhibition above about 83%;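 note: 0% = vehicle DMSO and 100% = high DMSO as cytotoxic control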); settings: HD-MB03 medulloblastoma cells, stronger effect = higher value
[12] = growth inhibition, single agents and combos, UWB1.289, cell-based, BGB or cisplatin combos, synergistic combos for chromothripsis tumors (AID 1671456); settings: UWB1.289 ovarian carcinoma cells, stronger effect = higher value;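 note: cells exposed to compound for four days; 0% = vehicle DMSO and 100% = killing by high DMSO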
[13] = growth inhibition, single agents and combos, LFS_MB_2R, cell-based, cisplatin combos, synergistic combos for chromothripsis tumors (AID 1671457); settings: LFS_MB_2R medulloblastoma cells, stronger effect = higher value;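 note: cells exposed to compound for four days before readout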
[14] = growth inhibition, MDA-MB-436, cell-based, BGB or cisplatin combos, synergistic combos for chromothripsis tumors (AID 1671458; call rule not given here;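 note: cells exposed for 96 hours; 0% = vehicle DMSO and 100% = killing by high DMSO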); settings: MDA-MB-436 breast carcinoma growth inhibition, drug combinations, stronger effect = higher value
[15] = UWB1.289_BRCA1 ovarian cancer growth, cell-based, BGB or cisplatin combinations (AID 1671459); settings: UWB1.289 BRCA1 ovarian carcinoma, drug combinations, stronger effect = higher value
[16] = drug combination toxicity in non-malignant astrocytes – cell-based, BGB or cisplatin IC20 combos, cytotoxicity control for chromothriptic childhood tumor combination screen (AID 1671460); settings: Human astrocytes, viability inhibition, drug combinations, at 0.5 µM, stronger effect = higher value;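 note: cells exposed to compounds for 96 hours before viability readout; 0% = vehicle and 100% = killing control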
[17] = BT084 cell growth, single and combined drugs, ICGC_MB145, cisplatin and BGB IC40 combos (AID 1671461); settings: BT084 medulloblastoma cells, drug combinations, stronger effect = higher value;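 note: cells exposed to drugs for 96 hours; 0% = vehicle DMSO and 100% = high DMSO full killing control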
[18] = RCMB18 cell growth, single agent and combined, cisplatin and BGB IC40 combos (AID 1671462); settings: RCMB18 medulloblastoma cells, stronger effect = higher value;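 note: cells exposed to compound for four days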
[19] = CRL1545 cell growth, single agent and combined, cisplatin and BGB IC20 combos (AID 1671464); settings: CRL1545 osteosarcoma cells, stronger effect = higher value;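 note: cells exposed to compound for 96 hours before readout; 0% = vehicle DMSO and 100% = high DMSO killing control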
[20] = stronger effect = lower value, cell number ratio, induced over uninduced
[21] = measured here: relative caspase fold change +Dox/-Dox
[22] = measured here: total cells with miR-34 induction, stronger effect = lower value
[23] = measured here: total cells without miR-34 induction
[24] = MELAS cybrid survival, CellTiter-Glo 48 h, stronger effect = higher value
[25] = Rieske KO mouse fibroblast survival, CellTiter-Glo 72 h
[26] = measured here: combination with BGB IC40, at 0.05 µM
[27] = measured here: with BGB IC20 combination, at 0.5 µM
[28] = measured here: with cisplatin IC20 combination, at 0.5 µM
[29] = measured here: combination with cisplatin, at 0.5 µM
[30] = measured here: combination with cisplatin, at 5 µM

Cc1onc(-c2c(F)cccc2Cl)c1C(=O)N[C@@H]1C(=O)N2C(C(=O)O)C(C)(C)S[C@H]12 (stereo partly drawn)
survival [1]: 15.2 (inactive) | parasite load remaining [2]: 131% (inactive) | viability [2]: 74.7% | fold change [3, 20]: 0.98 (inactive) | fold change [3, 21]: 0.516 | cell count [3, 22]: 9050 | cell count [3, 23]: 9240 | z-score [4, 24]: 0.325 (inactive) | z-score [4, 25]: 0.193

CC=C1NC(=O)C2CSSCCC=CC(CC(=O)NC(C(C)C)C(=O)N2)OC(=O)C(C(C)C)NC1=O (stereo not drawn)
fold change [3, 20]: 0.776 (inactive) | fold change [3, 21]: 0.484 | cell count [3, 22]: 596 | cell count [3, 23]: 768 | z-score [4, 24]: 0.102 (inactive) | z-score [4, 25]: -3.68 | inhibition ([5]; at 0.5 µM, stronger effect = higher value): -10.7% (inactive) and 88% (active) | inhibition ([5]; measured here: combination with BGB IC20, at 0.005 µM): 24.5% and 60% | inhibition ([5]; measured here: combination with BGB IC40, at 0.005 µM): 2.54% and 37.2% | inhibition [5, 26]: 74.1% and 67.4% | inhibition ([5]; measured here: combination with cisplatin, at 0.5 µM, stronger effect = higher value): 10.9% and 123% | inhibition ([5]; measured here: combination with cisplatin, at 5 µM, stronger effect = higher value): 118% and 111% | inhibition ([6]; BGB combo, at 5 µM): 99.8% and 99.9% | inhibition ([6]; at 0.5 µM): 99.7% (active) and 99.8% (active) | inhibition ([6]; cisplatin combo, at 5 µM): 99.8% and 99.9% | inhibition [6, 27]: 99.7% and 99.8% | inhibition [6, 28]: 99.8% and 99.9% | inhibition ([6]; single agent, at 5 µM): 99.9% | inhibition ([7]; BGB IC20 combo, at 0.005 µM): 90.4% and 84.4% | inhibition ([7]; BGB IC40 combo, at 0.005 µM): 97.9% and 97.5% | inhibition ([7]; BGB IC40 combo, at 0.05 µM): 97% and 97.5% | inhibition ([7]; at 0.5 µM): -17.2% (inactive) and 63.7% (inactive) | inhibition ([7]; cisplatin combo, at 0.05 µM): 96.8% and 97.9% | inhibition ([7]; cisplatin combo, at 0.5 µM): -7.95% and 70.2% | inhibition ([7]; cisplatin combo, at 5 µM): 85.1% and 97.2% | inhibition ([7]; measured here: 5 uM single agent, at 5 µM): 81.2% and 80.4% | inhibition ([8]; at 0.5 µM): 95.1% (active) and 99.5% (active) | inhibition [8, 26]: 91.6% and 93.4% | inhibition [8, 29]: 100% and 110% | inhibition [8, 30]: 98.8% and 99.1% | inhibition ([9]; at 0.5 µM): 99.8% (active) | inhibition ([9]; measured here: with BGB IC20, at 0.5 µM): 99.8% | inhibition ([9]; measured here: with BGB IC20, at 5 µM): 99.9% | inhibition ([9]; measured here: with cisplatin IC20, at 0.5 µM): 99.9% and 99.8% | inhibition ([9]; measured here: with cisplatin IC20, at 5 µM): 99.9% | inhibition ([9]; single agent, at 5 µM): 99.9% | inhibition ([10]; at 0.5 µM): 94.7% (active) and 97.3% (active) | inhibition ([10]; measured here: combination with BGB at IC20, at 0.5 µM): 91% and 95.3% | inhibition ([10]; measured here: combination with cisplatin at IC20, at 0.5 µM): 96.7% and 99.1% | inhibition ([11]; at 0.5 µM): 99.8% (active) and 99.9% (active) | inhibition ([11]; measured here: combo with BGB at IC20, at 0.5 µM): 99.8% | inhibition ([11]; measured here: combo with cisplatin at IC20, at 0.5 µM): 99.8% and 100% | inhibition ([12]; at 0.5 µM): 97.4% (active) and 98.3% (active) | inhibition ([12]; measured here: inhibition with BGB combination, at 0.05 µM): 65.5% and 83.9% | inhibition ([12]; measured here: inhibition with cisplatin combination, at 0.05 µM): 79.2% and 89.7% | inhibition ([13]; at 0.5 µM): 88.5% (active) and 90.2% (active) | inhibition [13, 29]: 99.4% and 104% | inhibition [13, 30]: 102% and 106% | inhibition ([14]; at 0.5 µM): 71.3% (inactive) and 68.4% (inactive) | inhibition ([14]; measured here: BGB combination, at 0.5 µM): 57.2% and 55.5% | inhibition ([14]; measured here: BGB combination, at 5 µM): 70.4% and 77.6% | inhibition ([14]; measured here: cisplatin combination, at 0.5 µM): 73.2% and 67.4% | inhibition ([14]; measured here: cisplatin combination, at 5 µM): 84.8% and 85.1% | inhibition ([15]; BGB combination, concentration series, at 5 µM): 118% and 126% | inhibition ([15]; at 0.5 µM): 106% (active) and 109% (active) | inhibition ([15]; cisplatin combination, concentration series, at 5 µM): 131% and 130% | inhibition [16]: 102% (active) and 101% (active) | inhibition ([16]; measured here: combo with BGB IC20): 105% and 103% | inhibition ([16]; measured here: combo with cisplatin IC20): 101% | inhibition ([17]; at 0.5 µM): 93.8% (active) and 102% (active) | inhibition ([17]; cisplatin combination, at 0.5 µM): 102% and 101% | inhibition ([17]; cisplatin combination, at 5 µM): 106% | inhibition ([17]; measured here: BGB IC40 combination 0.05 uM, at 0.05 µM): 99.6% and 96.6% | inhibition ([17]; single agent, at 5 µM): 106% and 108% | inhibition ([18]; at 0.5 µM): 90.4% (active) and 89.4% (active) | inhibition ([18]; cisplatin combo, at 5 µM): 96% and 97.2% | inhibition ([18]; measured here: BGB IC40 combination, at 0.05 µM): 78.9% and 79.8% | inhibition [18, 29]: 92.6% and 90.7% | inhibition ([18]; single agent, at 5 µM): 96.6% and 90.8% | inhibition ([19]; at 0.5 µM): 96% (active) and 96.3% (active) | inhibition [19, 27]: 97% and 96.3% | inhibition [19, 28]: 95.4% and 96.2% | inhibition ([19]; single agent, at 0.05 µM): 89.7% and 93.3% | inhibition ([19]; single agent, at 5 µM): 97.8% and 96.3%

Source: PubChem BioAssay
